Measured values from PubChem BioAssay (EPA / NIEHS).
Some compounds were tested as several samples or in several runs, with calls that do not always agree. Active and inactive are the calls of the source. The calls were made as follows: active = hit-call score of the fitted dose curve at least 0.9, where 1 is the maximum; inactive = score below 0.9.

Assays:
[1] = read-out: Macrophage colony-stimulating factor (MCSF), CSF1 (gene 1435); experiment: BSK_CASM3C_MCSF: BioMAP Diversity Plus: CASM3C Assay for Macrophage colony-stimulating factor (MCSF) Biomarker Activity (AID 2283044); conditions: primary human coronary artery smooth muscle cells; actives raise or lower the signal;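 also: M-CSF protein amount quantified by ELISA after 24 h exposure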
[2] = read-out: Low-density lipoprotein receptor (LDLR), LDLR (gene 3949); experiment: BSK_CASM3C_LDLR: BioMAP Diversity Plus: CASM3C Assay for Low-density lipoprotein receptor (LDLR) Biomarker Activity (AID 2283045); conditions: primary human coronary artery smooth muscle cells; actives raise or lower the signal;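 also: LDLR protein level on the cell surface quantified by ELISA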
[3] = read-out: Monocyte Chemoattractant Protein-1 (MCP1), CCL2 (gene 6347); experiment: BSK_CASM3C_MCP1: BioMAP Diversity Plus: CASM3C Assay for Monocyte Chemoattractant Protein-1 (MCP1) Biomarker Activity (AID 2283046); conditions: primary human coronary artery smooth muscle cells; actives raise or lower the signal;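 also: MCP-1 level quantified by ELISA 24 h after dosing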
[4] = BSK_CASM3C_Proliferation: Cell Proliferation Assessment in the BioMAP Diversity Plus: CASM3C Assay (AID 2283047); conditions: primary human coronary artery smooth muscle cells;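 also: sulforhodamine B total protein stain as relative cell number at 560 nm; sub-confluent cells exposed 48 h before staining; fitted both ways against DMSO so gain or loss of cell number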
[5] = read-out: Monokine induced gamma interferon (MIG), CXCL9 (gene 4283); experiment: BSK_CASM3C_MIG: BioMAP Diversity Plus: CASM3C Assay for Monokine induced gamma interferon (MIG) Biomarker Activity (AID 2283048); conditions: primary human coronary artery smooth muscle cells; actives raise or lower the signal;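 also: MIG protein level measured by ELISA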
[6] = read-out: serum amyloid A (SAA), SAA1 (gene 6288); experiment: BSK_CASM3C_SAA: BioMAP Diversity Plus: CASM3C Assay for serum amyloid A (SAA) Biomarker Activity (AID 2283049); conditions: primary human coronary artery smooth muscle cells; actives raise or lower the signal;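 also: SAA protein level quantified by ELISA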
[7] = BSK_CASM3C_SRB: Viability Assessment in the BioMAP Diversity Plus: CASM3C Assay (AID 2283050); conditions: primary human coronary artery smooth muscle cells;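 also: total protein by SRB staining as cytotoxicity measure in parallel cultures; cells exposed to compound for 24 h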
[8] = read-out: Thrombomodulin, THBD (gene 7056); experiment: BSK_CASM3C_Thrombomodulin: BioMAP Diversity Plus: CASM3C Assay for Thrombomodulin Biomarker Activity (AID 2283051); conditions: primary human coronary artery smooth muscle cells; actives raise or lower the signal;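 also: thrombomodulin protein level measured by ELISA 24 h after dosing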
[9] = read-out: Tissue Factor, F3 (gene 2152); experiment: BSK_CASM3C_TissueFactor: BioMAP Diversity Plus: CASM3C Assay for Tissue Factor Biomarker Activity (AID 2283052); conditions: primary human coronary artery smooth muscle cells; actives raise or lower the signal;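 also: cell surface tissue factor protein level read by ELISA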
[10] = read-out: Interferon-gamma inducible Protein 10 (IP10), CXCL10 (gene 3627); experiment: BSK_hDFCGF_IP10: BioMAP Diversity Plus: hDFCGF Assay for Interferon-gamma inducible Protein 10 (IP10) Biomarker Activity (AID 2283053); conditions: primary human foreskin fibroblasts; actives raise or lower the signal
Summary of the method: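 ELISA read-out of IP-10 (CXCL10) from primary human skin fibroblasts, 24 h after compound addition. Gain or loss of signal versus DMSO baseline, bidirectional curve fitting.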

[11] = read-out: Urokinase-type plasminogen activator receptor (uPAR), PLAUR (gene 5329); experiment: BSK_CASM3C_uPAR: BioMAP Diversity Plus: CASM3C Assay for Urokinase-type plasminogen activator receptor (uPAR) Biomarker Activity (AID 2283054); conditions: primary human coronary artery smooth muscle cells; actives raise or lower the signal;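 also: cell-surface uPAR protein level quantified by ELISA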
[12] = read-out: Vascular cell adhesion molecule 1 (VCAM1), VCAM1 (gene 7412); experiment: BSK_CASM3C_VCAM1: BioMAP Diversity Plus: CASM3C Assay for Vascular cell adhesion molecule 1 (VCAM1) Biomarker Activity (AID 2283055); conditions: primary human coronary artery smooth muscle cells; actives raise or lower the signal;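 also: VCAM-1 protein level quantified by ELISA on the cells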
[13] = read-out: Collagen III, COL3A1 (gene 1281); experiment: BSK_hDFCGF_CollagenIII: BioMAP Diversity Plus: hDFCGF Assay for Collagen III Biomarker Activity (AID 2283056); conditions: primary human foreskin fibroblasts; actives raise or lower the signal
Summary of the method: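 Cells: human foreskin fibroblasts, primary. Dosing followed by 24 h incubation, then ELISA for collagen III. Both increases and decreases scored relative to DMSO.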

[14] = read-out: Epidermal growth factor receptor (EGFR), EGFR (gene 1956); experiment: BSK_hDFCGF_EGFR: BioMAP Diversity Plus: hDFCGF Assay for Epidermal growth factor receptor (EGFR) Biomarker Activity (AID 2283057); conditions: primary human foreskin fibroblasts; actives raise or lower the signal
Summary of the method: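 ELISA readout of EGFR on human dermal fibroblasts (primary foreskin cells), 24 h post-dosing; bidirectional curve fit vs DMSO baseline, gain or loss of signal scored.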

[15] = read-out: Interleukin-8 (IL8), CXCL8 (gene 3576); experiment: BSK_hDFCGF_IL8: BioMAP Diversity Plus: hDFCGF Assay for Interleukin-8 (IL8) Biomarker Activity (AID 2283058); conditions: primary human foreskin fibroblasts; actives raise or lower the signal
Summary of the method: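 IL-8 levels from compound-treated primary human fibroblasts were read by ELISA at 24 h, with DMSO serving as baseline for bidirectional fitting.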

[16] = BSK_hDFCGF_Proliferation: Cell Proliferation Assessment in the BioMAP Diversity Plus: hDFCGF Assay (AID 2283059); conditions: primary human foreskin fibroblasts;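 also: curves fitted for both rise and fall of signal versus DMSO baseline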
Summary of the method: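 Total protein read at 560 nm after 0.1% SRB staining of TCA-fixed human skin fibroblasts, […]. Activity is fitted in both directions relative to DMSO as baseline.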

[17] = read-out: Macrophage colony-stimulating factor (MCSF), CSF1 (gene 1435); experiment: BSK_hDFCGF_MCSF: BioMAP Diversity Plus: hDFCGF Assay for Macrophage colony-stimulating factor (MCSF) Biomarker Activity (AID 2283060); conditions: primary human foreskin fibroblasts; actives raise or lower the signal
Summary of the method: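 M-CSF levels, determined by ELISA, are taken at 24 h after dosing human skin fibroblasts. Responses in either direction are fitted with DMSO serving as the baseline.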

[18] = BSK_hDFCGF_SRB: Viability Assessment in the BioMAP Diversity Plus: hDFCGF Assay (AID 2283061); conditions: primary human foreskin fibroblasts;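 also: cells exposed to compound for 24 h before the read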
Summary of the method: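 Cells were dosed with test chemical, cultured 24 h, fixed with 10% TCA, then stained with 0.1% SRB and read at 560 nm. The fibroblasts were human foreskin primary cells, and DMSO served as baseline.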

[19] = read-out: TIMP metallopeptidase inhibitor 1 (TIMP1), TIMP1 (gene 7076); experiment: BSK_hDFCGF_TIMP1: BioMAP Diversity Plus: hDFCGF Assay for TIMP metallopeptidase inhibitor 1 (TIMP1) Biomarker Activity (AID 2283062); conditions: primary human foreskin fibroblasts; actives raise or lower the signal
Summary of the method: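 Fibroblasts from human foreskin are treated with test chemical and harvested at 24 h. TIMP-1 is quantified by ELISA, and gain or loss of signal is scored against DMSO.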

[20] = read-out: Monokine induced gamma interferon (MIG), CXCL9 (gene 4283); experiment: BSK_hDFCGF_MIG: BioMAP Diversity Plus: hDFCGF Assay for Monokine induced gamma interferon (MIG) Biomarker Activity (AID 2283063); conditions: primary human foreskin fibroblasts; actives raise or lower the signal
Summary of the method: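 MIG signal, determined by ELISA, reflects 24 h chemical exposure of human skin primary fibroblasts. DMSO serves as negative control and baseline.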

## O=c1c2ccccc2oc2ccccc12
[1]
  outcome: inactive
[2]
  outcome: inactive
[3]
  outcome: inactive
[4]
  outcome: inactive
[5]
  outcome: inactive
[6]
  outcome: inactive
[7]
  outcome: inactive
[8]
  outcome: inactive
[9]
  AC50: 2.7 µM (active)
[10]
  outcome: inactive
[11]
  outcome: inactive
[12]
  outcome: inactive
[13]
  outcome: inactive
[14]
  outcome: inactive
[15]
  outcome: inactive
[16]
  outcome: inactive
[17]
  outcome: inactive
[18]
  outcome: inactive
[19]
  outcome: inactive
[20]
  outcome: inactive

## CC(C)C(=O)C(C)C
[1]
  outcome: inactive
[2]
  outcome: inactive
[3]
  outcome: inactive
[4]
  outcome: inactive
[5]
  outcome: inactive
[6]
  outcome: inactive
[7]
  outcome: inactive
[8]
  outcome: inactive
[9]
  outcome: inactive
[10]
  outcome: inactive
[11]
  outcome: inactive
[12]
  outcome: inactive
[13]
  outcome: inactive
[14]
  outcome: inactive
[15]
  outcome: inactive
[16]
  outcome: inactive
[17]
  outcome: inactive
[18]
  outcome: inactive
[19]
  outcome: inactive
[20]
  outcome: inactive

## C#CC1(O)CC[C@H]2[C@@H]3CCC4=CCCC[C@@H]4[C@H]3CC[C@@]21C (stereo partly specified)
[1]
  AC50: 20 µM (active)
[2]
  outcome: inactive
[3]
  AC50: 32.1 µM (active)
[4]
  AC50: 8.11 µM (active)
[5]
  AC50: 20 µM (active)
[6]
  AC50: 20 µM (active)
[7]
  AC50: 31 µM (active)
[8]
  AC50: 20 µM (active)
[9]
  AC50: 20 µM (active)
[10]
  AC50: 34.4 µM (active)
[11]
  AC50: 20 µM (active)
[12]
  AC50: 29.4 µM (active)
[13]
  AC50: 34.4 µM (active)
[14]
  AC50: 20 µM (active)
[15]
  outcome: inactive
[16]
  AC50: 15.1 µM (active)
[17]
  AC50: 30 µM (active)
[18]
  AC50: 35.2 µM (active)
[19]
  AC50: 33 µM (active)
[20]
  AC50: 35 µM (active)

## C=CCOc1c(Br)cc(Br)cc1Br
[1]
  AC50: 28.3 µM (active)
[2]
  AC50: 20 µM (active)
[3]
  AC50: 32.3 µM (active)
[4]
  AC50: 29.5 µM (active)
[5]
  outcome: inactive
[6]
  AC50: 20 µM (active)
[7]
  AC50: 30.4 µM (active)
[8]
  outcome: inactive
[9]
  AC50: 16.9 µM (active)
[10]
  AC50: 35.5 µM (active)
[11]
  AC50: 33.5 µM (active)
[12]
  AC50: 32.3 µM (active)
[13]
  AC50: 20 µM (active)
[14]
  outcome: inactive
[15]
  outcome: inactive
[16]
  AC50: 10.3 µM (active)
[17]
  AC50: 12.5 µM (active)
[18]
  AC50: 25.7 µM (active)
[19]
  AC50: 8.19 µM (active)
[20]
  AC50: 20 µM (active)

## N#[N+]c1ccc2c(S(=O)(=O)[O-])cccc2c1O
[1]
  outcome: inactive
[2]
  outcome: inactive
[3]
  outcome: inactive
[4]
  outcome: inactive
[5]
  outcome: inactive
[6]
  outcome: inactive
[7]
  outcome: inactive
[8]
  outcome: inactive
[9]
  outcome: inactive
[10]
  outcome: inactive
[11]
  outcome: inactive
[12]
  outcome: inactive
[13]
  outcome: inactive
[14]
  outcome: inactive
[15]
  outcome: inactive
[16]
  outcome: inactive
[17]
  outcome: inactive
[18]
  outcome: inactive
[19]
  outcome: inactive
[20]
  outcome: inactive

## O=Nc1ccc(O)cc1
[1]
  outcome: inactive
[2]
  outcome: inactive
[3]
  outcome: inactive
[4]
  outcome: inactive
[5]
  outcome: inactive
[6]
  outcome: inactive
[7]
  outcome: inactive
[8]
  outcome: inactive
[9]
  outcome: inactive
[10]
  outcome: inactive
[11]
  outcome: inactive
[12]
  outcome: inactive
[13]
  outcome: inactive
[14]
  outcome: inactive
[15]
  outcome: inactive
[16]
  outcome: inactive
[17]
  outcome: inactive
[18]
  outcome: inactive
[19]
  outcome: inactive
[20]
  outcome: inactive

## c1ccc2c(c1)ccc1cc3c(ccc4ccccc43)cc12
[1]
  outcome: inactive
[2]
  outcome: inactive
[3]
  outcome: inactive
[4]
  outcome: inactive
[5]
  outcome: inactive
[6]
  outcome: inactive
[7]
  outcome: inactive
[8]
  AC50: 0.0962 µM (active)
  outcome: inactive
[9]
  outcome: inactive
[10]
  outcome: inactive
[11]
  outcome: inactive
[12]
  outcome: inactive
[13]
  outcome: inactive
[14]
  outcome: inactive
[15]
  outcome: inactive
[16]
  outcome: inactive
[17]
  outcome: inactive
[18]
  outcome: inactive
[19]
  outcome: inactive
[20]
  outcome: inactive

## CC(C)(c1cc(Br)c(OCCO)c(Br)c1)c1cc(Br)c(OCCO)c(Br)c1
[1]
  AC50: 4.39 µM (active)
[2]
  outcome: inactive
[3]
  outcome: inactive
[4]
  outcome: inactive
[5]
  outcome: inactive
[6]
  outcome: inactive
[7]
  outcome: inactive
[8]
  outcome: inactive
[9]
  outcome: inactive
[10]
  AC50: 23.3 µM (active)
[11]
  outcome: inactive
[12]
  AC50: 6.14 µM (active)
[13]
  AC50: 4.6 µM (active)
[14]
  outcome: inactive
[15]
  outcome: inactive
[16]
  AC50: 4.47 µM (active)
[17]
  AC50: 8.17 µM (active)
[18]
  AC50: 16.2 µM (active)
[19]
  AC50: 25.4 µM (active)
[20]
  AC50: 13.1 µM (active)

## CCCCC(CC)COCC1CO1 (stereo unspecified)
[1]
  outcome: inactive
[2]
  outcome: inactive
[3]
  outcome: inactive
[4]
  outcome: inactive
[5]
  outcome: inactive
[6]
  outcome: inactive
[7]
  outcome: inactive
[8]
  outcome: inactive
[9]
  outcome: inactive
[10]
  outcome: inactive
[11]
  outcome: inactive
[12]
  outcome: inactive
[13]
  outcome: inactive
[14]
  outcome: inactive
[15]
  outcome: inactive
[16]
  outcome: inactive
[17]
  outcome: inactive
[18]
  outcome: inactive
[19]
  outcome: inactive
[20]
  outcome: inactive
